High-throughput results from PubChem BioAssay.
TSHR ag – agonists of human thyroid stimulating hormone receptor; P16473; HEK293-CNG-TSHR cells (CNG channel as cAMP sensor), membrane potential dye, cAMP; Potency, µM (titrated, usually from 57.1 µM), inactives show at the top dose activation, usual class: activators; 73,000 compounds, 0.48% hits; active = well fitted activation curve with a large enough effect in the main read-out, with a control signal flat, not every such curve was filed as active; inconclusive = small, poorly fitted or top-dose-only effect, or a change in a side signal; inactive = no such curve, though single readings can be large or run the other way; % of control where 0% means no effect;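 also: the control signal comes from parental cells without the receptor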
Target sequence (P16473 whole entry, looked up): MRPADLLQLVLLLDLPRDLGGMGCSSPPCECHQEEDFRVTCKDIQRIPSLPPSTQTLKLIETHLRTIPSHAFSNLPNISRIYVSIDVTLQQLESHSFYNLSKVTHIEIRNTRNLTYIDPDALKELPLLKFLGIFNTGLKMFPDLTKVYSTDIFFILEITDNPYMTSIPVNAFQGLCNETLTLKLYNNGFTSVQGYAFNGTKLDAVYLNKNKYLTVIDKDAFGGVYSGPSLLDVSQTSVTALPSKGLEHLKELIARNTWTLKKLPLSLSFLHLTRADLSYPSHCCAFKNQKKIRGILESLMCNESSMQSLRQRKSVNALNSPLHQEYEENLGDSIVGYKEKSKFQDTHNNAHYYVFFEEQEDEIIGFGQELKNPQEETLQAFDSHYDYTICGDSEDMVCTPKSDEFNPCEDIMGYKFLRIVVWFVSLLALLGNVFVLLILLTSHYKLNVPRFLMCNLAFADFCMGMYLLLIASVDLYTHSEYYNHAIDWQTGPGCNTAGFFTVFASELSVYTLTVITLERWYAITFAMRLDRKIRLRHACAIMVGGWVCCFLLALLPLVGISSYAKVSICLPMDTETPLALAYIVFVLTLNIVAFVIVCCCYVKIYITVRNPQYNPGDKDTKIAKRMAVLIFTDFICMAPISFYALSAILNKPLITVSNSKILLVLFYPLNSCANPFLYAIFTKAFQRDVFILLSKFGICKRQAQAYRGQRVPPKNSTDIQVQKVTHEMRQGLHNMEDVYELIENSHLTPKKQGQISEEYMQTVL
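HEK 293 cells stably expressing TSHR and a modified CNG channel, with CNG-only parental cells as counterscreen, were preloaded 60 min at room temperature with membrane potential dye containing 100 uM RO 20-1724. Compound exposure was 30 min, and depolarization was read as fluorescence at 590 nm.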
IkB sig inh – IkB pathway inhibition in ABC-DLBCL cells. AID 445. ABC-DLBCL IkBa-CBG/CBR dual luciferase ratio, 4 h; response scale: scaled: untreated 0%, proteasome inhibitor 100%. 110,000 compounds, 0.04% hits. Potency, µM (highest dose often 57.1 µM), for the others: top-dose IkBa stabilization activation; active = well fitted curve in the direction sought with a large enough effect in the signal ratio, not every such curve was filed as active; inconclusive = small, poorly fitted or top-dose-only effect, or a change in a side signal; the % refers to the signal ratio;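 also: the direction sought is a rising ratio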
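Curves were fitted separately to fusion (green), unfused (red) and ratio luminescence, then classed by r2, magnitude and activity. Cells: OCI-Ly3, 4 h compound plus doxycycline at 37C; 10 uM MG-132 defined full response.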
p53ts 39C kill – cytotoxicity in p53ts cells at nonpermissive temperature; H1299-p53A138V viability at 39C, ATP luminescence, 24 h; Potency, µM (series often up to 46.1 µM), for the others: at the highest dose activity change, negative = cell killing, most hits filed as cytotoxic; 130,000 compounds, 1.5% hits; also: % is scaled to controls: 0 for no effect and ±100 for the full control effect; nearly all actives have a fitted effect of over 55% in size
HEK293 cAMP ctrl – counter-screen for TSHR agonists: cAMP increase in parental HEK293; parental HEK293 CNG cAMP sensor, membrane potential fluorescence; AID 938; Potency, µM (top dose mostly 57.1 µM), without a hit: at the highest dose activation, most hits filed as activators; 73,000 compounds, 2.5% hits; also: % of control where 0% means no effect; nearly all actives have a fitted effect of over 55% in size
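Parental HEK 293 cells stably expressing a cAMP-gated CNG channel were loaded with membrane potential dye containing 100 uM RO 20-1724 for 60 min. Compound added for 30 min; depolarization read as fluorescence intensity at 590 nm.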
p53ts 32C tox – kills p53ts cells at the permissive temperature. 130,000 compounds, 0.93% hits. H1299-p53A138V at 32C, ATP luminescence viability, 24 h. Potency, µM (doses to about 46.1 µM), without a hit: top-dose activity change, negative = cytotoxicity, most hits filed as cytotoxic. AID 924;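 also: 0% = DMSO and -100% = full killing by reference compound; nearly all actives have a fitted effect of over 55% in size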
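ATP-content luminescence (ATPlite) read-out after 24 h compound exposure at 32C in H1299-p53A138V cells (600/well). Tested up to 46 uM. Normalized to DMSO (0%) and 100 uM tamoxifen (100% killing); Hill-fit AC50.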
Imprint erasure – genomic imprint erasure induction; AID 1948; mouse ES Peg3-LacZ reporter, beta-gal luminescence, 40 h; Potency, µM (titrated, usually from 60.7 µM), inactives show at the highest dose activity change, positive = activation, actives largely listed as activators; 110,000 compounds, 0.02% hits
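Each well holds 300 Peg3LacZ-Neo (maternal) female ES cells incubated 40 h at 37C, 5% CO2. LacZ is measured by BetaGlo luminescence, with AC50 and maximum efficacy derived from dose-response curves.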
An asterisk follows results filed as active; ? = inconclusive; . = no result shown; [ ] = remark or other dose. A selection: hits, their analogues and other compounds. The true share with any hit is near 3.1%. Unless noted, calls follow the shape of the dose curve; as a rule, active = well fitted curve in the direction sought with a large enough effect; inconclusive = small, poorly fitted or top-dose-only effect, or another doubt; inactive = no such curve, though single readings can be large; an effect the other way counts as inactive or inconclusive. Potency is read from the fitted curve at half-maximal effect.

SMILES	TSHR ag	IkB sig inh	p53ts 39C kill	HEK293 cAMP ctrl	p53ts 32C tox	Imprint erasure
O=C(c1cccc(C(=O)N2CCN(Cc3ccccc3)CC2)c1)N1CCN(Cc2ccccc2)CC1	?	?	-6.7%	1.26µM*	3.2%	15.1%
O=C(CSc1nnc(-c2ccccn2)n1Cc1ccco1)c1ccc(Cl)cc1	?	-2.2%	9.7%	25.1µM*	5.3%	-14.1%
CCN(C(=O)c1cc2c(=O)oc3ccccc3c2s1)c1ccccc1F	.	0.5%	11.0%	.	8.4%	-10.1%[10.9 µM]
CCOc1ccccc1OCc1nn2c(COc3ccccc3)nnc2s1	?	0.4%	12.6%	15.8µM*	-7.0%	0.2%
O=C(Nc1ccccc1C(F)(F)F)c1ccc2oc(=O)c(S(=O)(=O)c3ccc(F)cc3)cc2c1	.	?	12.6µM*	.	10µM*	-6.3%[10.9 µM]
Cc1oc2ccc(O)c(CN(C)Cc3ccccc3)c2c1C(=O)Nc1cccc(C(F)(F)F)c1	.	?	20µM*	.	14.1µM*	-8.4%[10.9 µM]
Brc1ccccc1-c1nc(-c2ccccc2)no1	17.5%[11.4 µM]	8.2%	?	28.3%[11.4 µM]	12.6µM*	-68.1%
CCN(CC)S(=O)(=O)c1ccc(C(=O)Nc2ccc3c(c2)OCCO3)cc1	0.2%[11.4 µM]	0.9%	-17.0%	-5.7%	-1.4%	-5.4%
N#Cc1nc(COc2ccc(Cl)cc2)oc1NCc1ccc2c(c1)OCO2	?	?	-3.5%	10µM*	5.2%	-4.9%
COc1ccc(NC(=O)C(Cc2c[nH]c3ccccc23)NC(=O)OC(C)(C)C)cc1 (stereo not drawn)	.	3.2%	2.1%	.	5.2%	-10.4%[10.9 µM]
COc1ccc(-c2c(O)c3c(OC)c4c(cc3oc2=O)OC(C)(C)CC4)cc1	.	.	-28.1%	.	?	4.8%
CCOC(=O)C(C)Sc1nnc(-c2ccccc2O)n1-c1ccc(C)cc1 (stereo not drawn)	?	0.4%	-8.1%	20µM*	4.4%	.
Nc1nc(Cl)nc2c1ncn2[C@@H]1O[C@H](CO)[C@@H](O)[C@H]1O	.	.	?	.	20µM*	-2.1%
Cc1cc(C)c2c(N)c(C(=O)Nc3nccs3)sc2n1	-5.2%	10.2%	1µM*	-1.9%	0.794µM*	-47.5%
COc1ccc(-c2cnc(SCC(=O)Nc3ccc4c(c3)OCO4)n2Cc2ccco2)cc1	?	?	36.3%	?	0.8%	-22.0%
O=C(N/N=C/C=C\c1ccccc1[N+](=O)[O-])c1cc(-c2ccc3ccccc3c2)n[nH]1	.	.	-5.8%	.	-6.7%	.
CCC1Oc2ccc(C)cc2N(CC(=O)N(Cc2ccc3c(c2)OCO3)CC2CCCO2)C1=O (stereo not drawn)	?	2.0%	2.6%	5.01µM*	17.1%	-9.6%
COc1ccc(-c2c(O)c3c(OC)c4c(cc3oc2=O)OC(C)(C)C=C4)cc1	.	.	6.31µM*	.	7.94µM*	0.9%
CN[C@@H](CC(C)C)C(=O)N[C@@H]1C(=O)N[C@H](CC(N)=O)C(=O)N[C@H]2C(=O)N[C@H]3C(=O)N[C@H](C(=O)N[C@H](C(=O)O)c4cc(O)cc(O)c4-c4cc3ccc4O)[C@H](O)c3ccc(c(Cl)c3)Oc3cc2cc(c3O[C@@H]2O[C@@H](CO)[C@@H](O)[C@@H](O)[C@H]2O[C@H]2C[C@](C)(N)[C@H](O)[C@H](C)O2)Oc2ccc(cc2Cl)[C@@H]1O	?	0.9%	-10.9%	?	26.4%	.
CCC(CC)C(=O)Nc1nnc2n1CCS2	.	6.5%	-16.0%	.	17.6%	12.4%[10.9 µM]
CC(C)OC(=O)CSc1nnc(-c2ccco2)n1N	2.0%	0.0%	2.4%	1.7%	-0.8%	-3.2%
CC(=O)Nc1ccc(NC(=O)CCc2c(C)nc3c(c(C)nn3-c3ccc(C)cc3)c2C)cc1	.	?	7.94µM*	.	-6.6%	10.9%[10.9 µM]
CCSc1ncc(Cl)c(C(=O)Nc2ccccc2)n1	.	.	-10.1%	.	.	.
COCCNc1nc(C(C)(C)C)nc2c1nnn2Cc1ccccc1Cl	?	0.4%	-2.4%	2.51µM*	-1.2%	-16.1%
